Most compounds without a hit are left out; they make up all but 4% or so of the library.
RecA splice inh: inhibitors of M. tuberculosis RecA intein splicing | 0.75% of 290,000 active | inhibition, % (concentration not given with the values) | cell-free RecA intein splicing, fluorescence; in the data active = inhibition above about 30%;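 also: 0% = vehicle wells and 100% = reference inhibitor control wells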
Mtb bLac sens: beta-lactam sensitization of Mtb H37Rv | M. tuberculosis H37Rv growth with meropenem, percent inhibition | 0.27% of 330,000 active | inhibition, % at 25 µM | AID 434955; call rule not given here;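 also: growth measured after seven days incubation then overnight dye step; 0% = bacteria only wells and 100% = bacteria with antibiotic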
Rv3671c protease: inhibitors of M. tuberculosis serine protease Rv3671c; P9WHR9; 0.048% of 320,000 active; inhibition, % at 5.96 µM; in the data active = inhibition above about 38%;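 also: extracellular domain of Rv3671c used as enzyme; 0% = enzyme with DMSO and 100% = no enzyme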
Target sequence (P9WHR9 whole entry, looked up, the tested form may be a part): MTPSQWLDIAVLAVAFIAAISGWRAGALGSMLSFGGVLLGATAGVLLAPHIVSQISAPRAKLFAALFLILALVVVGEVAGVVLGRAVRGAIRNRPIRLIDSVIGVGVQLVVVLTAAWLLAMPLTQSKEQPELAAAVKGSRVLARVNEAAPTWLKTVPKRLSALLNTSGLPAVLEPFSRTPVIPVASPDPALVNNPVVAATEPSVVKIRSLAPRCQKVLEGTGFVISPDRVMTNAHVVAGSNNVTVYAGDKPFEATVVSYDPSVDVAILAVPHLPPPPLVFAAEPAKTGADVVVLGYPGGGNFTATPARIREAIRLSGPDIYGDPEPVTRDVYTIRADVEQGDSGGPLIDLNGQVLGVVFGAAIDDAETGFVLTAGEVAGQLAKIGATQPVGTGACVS
GDH-TPI counter-1: GDH-TPI coupled enzyme inhibition counter-screen. GDH-TPI coupled enzyme counterscreen, NADH absorbance. 1.2% of 360,000 active. inhibition, % at 4.8 µM; in the data active = inhibition above about 30%;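 also: 0% = DMSO wells and 100% = wells lacking the enzyme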
Mtb FBA inh: inhibits M. tuberculosis FBA enzyme; P9WQA3; purified M. tuberculosis FBA, fluorescence read-out; inhibition, % at 1 µM; 2.3% of 360,000 active; AID 588726;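 also: 0% = vehicle and 100% = reference inhibitor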
Mtb UGM inh: Mtb UDP-galactopyranose mutase inhibition | P9WIQ1 | purified UGM, fluorescence polarization probe displacement | inhibition, % at 10 µM | 0.06% of 320,000 active; in the data active = inhibition above about 10%, passing the limit was not always enough
Mtb FBA confirm: Mtb FBA inhibition, confirmed; shares compounds with Mtb FBA inh; purified M. tuberculosis FBA, fluorescence read-out; inhibition, % at 1 µM; 78% of 5,600 active;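 also: 0% = vehicle wells and 100% = reference inhibitor wells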
GDH-TPI counter-2: inhibits GDH-TPI coupling enzymes, flagging Mtb FBA hits; 81% of 5,600 active; inhibition, % at 1 µM; GDH-TPI coupled enzyme counterscreen, fluorescence; shares compounds with Mtb FBA inh; in the data active = inhibition above about 10%
* = called active by the depositor. Rule as the data show it, unless noted: active = inhibition above about 27%; inactive = the rest.

What do the screens show for `CCC(C)Sc1cc(-c2nc3cc(C)ccn3c2NC2CCCCC2)ccc1OC` (configuration not stated)?
Mtb bLac sens: 95; Rv3671c protease: 10; GDH-TPI counter-1: 0; Mtb FBA inh: 20

How did CC(/C=C/c1ccco1)=N\NC(=O)C(O)c1ccccc1 (configuration not stated) do in these assays?
RecA splice inh: 1; Mtb bLac sens: -3; Rv3671c protease: -1; GDH-TPI counter-1: 17; Mtb FBA inh: -1; Mtb UGM inh: 0

What do the screens show for `Cc1ccc(-c2nc3c(c(=O)[nH]c(=O)n3Cc3ccccc3)n2Cc2ccccc2)o1`?
RecA splice inh: 1; GDH-TPI counter-1: 10; Mtb FBA inh: 38*; Mtb FBA confirm: 153*; GDH-TPI counter-2: 133*

What do the screens show for `CCOc1c2ccc(C(=O)NCc3ccc(C)cc3)cc2nn1CC`?
RecA splice inh: -1; Mtb bLac sens: 5; Rv3671c protease: 1; GDH-TPI counter-1: 12; Mtb FBA inh: 67*; Mtb UGM inh: 4; Mtb FBA confirm: 67*; GDH-TPI counter-2: 45*

What do the screens show for `Cc1cccc(-n2cc(-c3ccccc3)[nH]c2=S)c1`?
RecA splice inh: 4; Mtb bLac sens: -4; Rv3671c protease: -3; GDH-TPI counter-1: 0; Mtb FBA inh: 0; Mtb UGM inh: -2

How did O=c1oc2ccccc2cc1-c1cn2cccnc2n1 do in these assays?
RecA splice inh: -18; Mtb bLac sens: -1; Rv3671c protease: -22; GDH-TPI counter-1: 45*; Mtb FBA inh: 29*; Mtb UGM inh: -1; Mtb FBA confirm: active; GDH-TPI counter-2: 196*

What do the screens show for `Cc1cccn2c(=O)c3cc(C(=O)N(C)C)n(C)c3nc12`?
RecA splice inh: -19; Mtb bLac sens: 2; Rv3671c protease: -3; GDH-TPI counter-1: 20; Mtb FBA inh: 49*; Mtb UGM inh: -1; Mtb FBA confirm: 93*; GDH-TPI counter-2: 69*

Results for CC(C)(C)NC(=O)c1nn(Cc2ccccc2)c(=O)c2ccccc12 ?
RecA splice inh: -1; Mtb bLac sens: 4; Rv3671c protease: 0; GDH-TPI counter-1: 0; Mtb FBA inh: 5; Mtb UGM inh: -1

Results for CC(C)(C)c1nc2c(s1)CCc1onc(-c3ccc(Cl)cc3)c1-2 ?
RecA splice inh: 1; Mtb bLac sens: 21; Rv3671c protease: -2; GDH-TPI counter-1: 4; Mtb FBA inh: 1; Mtb UGM inh: -1

How did CCn1c(/C=C/c2ccccc2)nc2ccccc2c1=O do in these assays?
RecA splice inh: 3; Mtb bLac sens: 1; Rv3671c protease: -4; GDH-TPI counter-1: 25; Mtb FBA inh: -1; Mtb UGM inh: 0

Results for N/C(=N\OC(=O)/C=C/c1ccccc1)c1ccccn1 ?
RecA splice inh: -2; Mtb bLac sens: 45; Rv3671c protease: -8; GDH-TPI counter-1: 9; Mtb FBA inh: -4; Mtb UGM inh: 1

How did C[C@H]1CN([C@@H](C)CO)C(=O)CCCn2nncc2CO[C@H]1CN(C)C(=O)Nc1cccc2ccccc12 do in these assays?
Mtb FBA inh: 4

How did CCN(CC)CCNC(=O)c1cc2c(=O)n(CC)c3ccccc3c2s1 do in these assays?
RecA splice inh: 1; Mtb bLac sens: 13; Rv3671c protease: -4; GDH-TPI counter-1: 24; Mtb FBA inh: 72*; Mtb UGM inh: -4; Mtb FBA confirm: 42*; GDH-TPI counter-2: 36*

What do the screens show for `CCCC[N+](CC#CCO)(CC#Cc1ccccc1)CCCC`?
RecA splice inh: 0; Mtb bLac sens: 2; Rv3671c protease: -7; GDH-TPI counter-1: -17; Mtb FBA inh: 3; Mtb UGM inh: 1

How did CCc1[nH]nc(C(=O)N/N=C/c2ccncc2)c1C do in these assays?
Mtb bLac sens: 3; Rv3671c protease: 2; GDH-TPI counter-1: -2; Mtb FBA inh: -3; Mtb UGM inh: 2

What do the screens show for `CN(C)CCNC(=O)c1cc2c(s1)-c1ccc(Cl)cc1SC2`?
RecA splice inh: 1; Mtb bLac sens: 45; GDH-TPI counter-1: 6; Mtb FBA inh: 34*; Mtb UGM inh: -3; Mtb FBA confirm: 106*; GDH-TPI counter-2: 90*

What do the screens show for `CC(=O)COc1ccc2c(-c3cccc([N+](=O)[O-])c3)cc(=O)oc2c1`?
RecA splice inh: -2; Mtb bLac sens: -8; Rv3671c protease: -2; GDH-TPI counter-1: 5; Mtb FBA inh: 36*; Mtb UGM inh: 1; Mtb FBA confirm: 108*; GDH-TPI counter-2: 74*

Results for Cc1cc2oc(=O)c(CC(=O)O)c(C)c2c2occ(C(C)(C)C)c12 ?
RecA splice inh: -3; Mtb bLac sens: 9; Rv3671c protease: -5; GDH-TPI counter-1: 18; Mtb FBA inh: 15; Mtb UGM inh: 1

What do the screens show for `CCOC(=O)C(CC)c1cc2n(c(=O)c1C#N)CCC21OCCO1` (configuration not stated)?
Mtb FBA inh: 69*; Mtb FBA confirm: active; GDH-TPI counter-2: active

What do the screens show for `CC(C)N(C(=O)COC(=O)c1cc(Cl)cc(Cl)c1N)C(C)C`?
RecA splice inh: 4; Mtb bLac sens: -4; Rv3671c protease: -5; GDH-TPI counter-1: 1; Mtb FBA inh: 80*; Mtb UGM inh: 0; Mtb FBA confirm: 6; GDH-TPI counter-2: 3

Results for C=CCn1c(-c2ccc(N)cc2)nc2ccccc21 ?
RecA splice inh: 2; Mtb bLac sens: 1; Rv3671c protease: 8; GDH-TPI counter-1: 12; Mtb FBA inh: 92*; Mtb UGM inh: 0; Mtb FBA confirm: 12; GDH-TPI counter-2: -3

How did CCN(CC)CCOc1cc2c(nn1)Oc1ccccc1N2C do in these assays?
RecA splice inh: -4; Mtb bLac sens: 2; Rv3671c protease: 5; GDH-TPI counter-1: 27; Mtb FBA inh: 56*; Mtb UGM inh: 3; Mtb FBA confirm: 164*; GDH-TPI counter-2: 154*

Results for Cn1c2c(c(=O)n(C)c1=O)CN(Cc1ccccc1)CN2 ?
Mtb FBA inh: 3

What do the screens show for `Cc1ccc2nc3c(cc(C(=O)NCc4ccco4)c(=N)n3C3CCCC3)c(=O)n2c1`?
Mtb bLac sens: 7; Rv3671c protease: 7; GDH-TPI counter-1: -1; Mtb FBA inh: 39*; Mtb UGM inh: 0; Mtb FBA confirm: 92*; GDH-TPI counter-2: 76*

Compound activity as filed in PubChem.
